Laboratory results as given in PubChem BioAssay (EPA / NIEHS).
The source made the active and inactive calls. Rule for the calls: active = hit-call score of the fitted dose curve at least 0.9, where 1 is the maximum; inactive = score below 0.9.

Assays:
Details in all cases: mRNA level, 48 h; actives raise or lower the signal
[1] = read-out: Insulin Like Growth Factor 1 (IGF1), IGF1 (gene 3479); test: LTEA_HepaRG_IGF1: Life Technologies and Expression Analysis (LTEA) Assay for Insulin Like Growth Factor 1 (IGF1) using HepaRG (AID 2283506)
Summary of the method: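 Differentiated human HepaRG cells were dosed for 48 h in serum-free induction medium with 0.5% DMSO, eight half-log concentrations up to 100 uM, in duplicate. IGF1 mRNA was quantified by qRT-PCR normalized to ACTB, GAPDH, POLR2A; bidirectional fitting versus DMSO.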

[2] = read-out: Intercellular Adhesion Molecule 1 (ICAM1), ICAM1 (gene 3383); test: LTEA_HepaRG_ICAM1: Life Technologies and Expression Analysis (LTEA) Assay for Intercellular Adhesion Molecule 1 (ICAM1) using HepaRG (AID 2283507)
Summary of the method: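 Using the human liver line HepaRG, compounds are tested in duplicate over 48 h at concentrations up to 100 uM. Expression is determined by TaqMan qRT-PCR, normalized to endogenous controls, and analysed relative to 0.5% DMSO vehicle.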

[3] = read-out: Insulin-like growth factor-binding protein 1 (IGFBP1), IGFBP1 (gene 3484); test: LTEA_HepaRG_IGFBP1: Life Technologies and Expression Analysis (LTEA) Assay for Insulin-like growth factor-binding protein 1 (IGFBP1) using HepaRG (AID 2283508)
Summary of the method: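 HepaRG, 48 h, 8 conc. (max 100 uM, half-log), duplicates, 0.5% DMSO. Readout: TaqMan qRT-PCR, ACTB/GAPDH/POLR2A normalisation. Fit: bidirectional vs DMSO.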

[4] = read-out: Interleukin 6 (IL6), IL6 (gene 3569); test: LTEA_HepaRG_IL6: Life Technologies and Expression Analysis (LTEA) Assay for Interleukin 6 (IL6) using HepaRG (AID 2283509)
Summary of the method: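 Differentiated human HepaRG cells, plated 48 h then switched to serum-free induction medium, were exposed in duplicate for 48 h to eight half-log concentrations up to 100 uM in 0.5% DMSO. IL6 mRNA measured by qRT-PCR, normalized to ACTB/GAPDH/POLR2A.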

[5] = read-out: Interleukin 6 Receptor (IL6R), IL6R (gene 3570); test: LTEA_HepaRG_IL6R: Life Technologies and Expression Analysis (LTEA) Assay for Interleukin 6 Receptor (IL6R) using HepaRG (AID 2283510)
Summary of the method: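 Differentiated human HepaRG cells, plated 48 h then switched to serum-free induction medium, were dosed in duplicate for 48 h at eight half-log concentrations up to 100 uM in 0.5% DMSO. IL6R mRNA quantified by qRT-PCR, normalized to ACTB/GAPDH/POLR2A; bidirectional fit versus DMSO.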

[6] = read-out: Potassium channel subfamily K member 1 (KCNK1), KCNK1 (gene 3775); test: LTEA_HepaRG_KCNK1: Life Technologies and Expression Analysis (LTEA) Assay for Potassium channel subfamily K member 1 (KCNK1) using HepaRG (AID 2283511)
Summary of the method: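 Differentiated human HepaRG cells in serum-free induction medium were exposed in duplicate for 48 h to 8 half-log concentrations up to 100 uM in 0.5% DMSO. KCNK1 mRNA was measured by TaqMan qRT-PCR, normalized to ACTB, GAPDH and POLR2A, and fitted bidirectionally versus DMSO.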

[7] = read-out: Keratin 19 (KRT19), KRT19 (gene 3880); test: LTEA_HepaRG_KRT19: Life Technologies and Expression Analysis (LTEA) Assay for Keratin 19 (KRT19) using HepaRG (AID 2283512)
Summary of the method: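 Readout is qRT-PCR of KRT19 mRNA, normalized to ACTB, GAPDH and POLR2A, from HepaRG cells treated 48 h with eight-point half-log dilutions topping at 100 uM. Activity in either direction is scored relative to 0.5% DMSO vehicle.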

[8] = read-out: JUN Transcription Factor, JUN (gene 3725); test: LTEA_HepaRG_JUN: Life Technologies and Expression Analysis (LTEA) Assay for JUN Transcription Factor using HepaRG (AID 2283513)
Summary of the method: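 Differentiated HepaRG cells were exposed to chemicals for 48 h in serum-free induction medium, 8 concentrations from 100 uM in half-log steps, 0.5% DMSO vehicle, in duplicate. JUN mRNA was quantified by TaqMan qRT-PCR, normalized to ACTB, GAPDH, POLR2A.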

[9] = read-out: Lipase C (LIPC), LIPC (gene 3990); test: LTEA_HepaRG_LIPC: Life Technologies and Expression Analysis (LTEA) Assay for Lipase C (LIPC) using HepaRG (AID 2283514)
Summary of the method: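 Differentiated human HepaRG cells in serum-free induction medium were exposed in duplicate for 48 h to eight concentrations (top 100 uM, half-log steps, 0.5% DMSO). LIPC mRNA was quantified by TaqMan qRT-PCR, normalized to ACTB, GAPDH and POLR2A, with bidirectional fitting versus DMSO.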

[10] = read-out: Lipoprotein lipase (LPL), LPL (gene 4023); test: LTEA_HepaRG_LPL: Life Technologies and Expression Analysis (LTEA) Assay for Lipoprotein lipase (LPL) using HepaRG (AID 2283515)
Summary of the method: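 Differentiated human HepaRG cells in serum-free induction medium were exposed in duplicate for 48 h to eight half-log concentrations (top 100 uM) in 0.5% DMSO. LPL mRNA was quantified by TaqMan qRT-PCR, normalized to ACTB, GAPDH and POLR2A.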

[11] = read-out: MicroRNA 122 (MIR122), gene 406906; test: LTEA_HepaRG_MIR122: Life Technologies and Expression Analysis (LTEA) Assay for MicroRNA 122 (MIR122) using HepaRG (AID 2283516); note: the transcript read is the microRNA miR-122
Summary of the method: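 Differentiated human HepaRG cells were exposed 48 h in serum-free induction medium to eight half-log concentrations (top 100 uM, 0.5% DMSO). Transcript level was measured by TaqMan qRT-PCR, normalized to ACTB, GAPDH and POLR2A, and fitted bidirectionally versus DMSO.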

[12] = read-out: matrix metalloproteinase-10 (MMP10), MMP10 (gene 4319); test: LTEA_HepaRG_MMP10: Life Technologies and Expression Analysis (LTEA) Assay for matrix metalloproteinase-10 (MMP10) using HepaRG (AID 2283517)
Summary of the method: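 HepaRG, collagen I, ~100,000 cells/well; serum-free induction medium; 48 h exposure, duplicate, 8-pt half-log to 100 uM, 0.5% DMSO. Readout: TaqMan qRT-PCR, normalized to ACTB/GAPDH/POLR2A; bidirectional fit vs DMSO.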

MYC, MYC (gene 4609) = test: LTEA_HepaRG_MYC: Life Technologies and Expression Analysis (LTEA) Assay for MYC using HepaRG (AID 2283518)
Summary of the method: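 Expression changes were scored by TaqMan qRT-PCR with ACTB, GAPDH and POLR2A normalization. Cultures in serum-free induction medium received duplicate 8-point concentration series, highest 100 uM, for 48 h; DMSO (0.5%) served as baseline.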

[13] = read-out: matrix metalloproteinase-3 (MMP3), MMP3 (gene 4314); test: LTEA_HepaRG_MMP3: Life Technologies and Expression Analysis (LTEA) Assay for matrix metalloproteinase-3 (MMP3) using HepaRG (AID 2283519)
Summary of the method: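 Differentiated human HepaRG cells, plated 48 h on collagen I, were exposed in duplicate for 48 h in serum-free induction medium to eight half-log concentrations up to 100 uM in 0.5% DMSO. MMP3 mRNA was quantified by TaqMan qRT-PCR, normalised to ACTB, GAPDH and POLR2A.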

[14] = read-out: Paternally Expressed 10 (PEG10), PEG10 (gene 23089); test: LTEA_HepaRG_PEG10: Life Technologies and Expression Analysis (LTEA) Assay for Paternally Expressed 10 (PEG10) using HepaRG (AID 2283520)
Summary of the method: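 Differentiated HepaRG cells, plated 48 h then switched to serum-free induction medium, were exposed in duplicate for 48 h to eight half-log concentrations topping at 100 uM in 0.5% DMSO. PEG10 mRNA was quantified by TaqMan qRT-PCR, normalised to ACTB, GAPDH and POLR2A.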

[15] = read-out: Protein phosphatase 2A (PPP2R4), PTPA (gene 5524); test: LTEA_HepaRG_PPP2R4: Life Technologies and Expression Analysis (LTEA) Assay for Protein phosphatase 2A (PPP2R4) using HepaRG (AID 2283522)
Summary of the method: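 Differentiated HepaRG cells in serum-free induction medium were exposed in duplicate for 48 h to eight concentrations, top 100 uM with half-log dilutions, in 0.5% DMSO. PPP2R4 mRNA was quantified by TaqMan qRT-PCR, normalized to ACTB, GAPDH and POLR2A.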

[16] = read-out: Phosphatase and tensin (PTEN), PTEN (gene 5728); test: LTEA_HepaRG_PTEN: Life Technologies and Expression Analysis (LTEA) Assay for Phosphatase and tensin (PTEN) using HepaRG (AID 2283523)
Summary of the method: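 Differentiated human HepaRG cells, plated 48 h then switched to serum-free induction medium, were exposed in duplicate for 48 h to eight half-log concentrations up to 100 uM in 0.5% DMSO. PTEN mRNA measured by TaqMan qRT-PCR, normalized to ACTB/GAPDH/POLR2A, bidirectional fit versus DMSO.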

[17] = read-out: solute carrier (SLC22A1), SLC22A1 (gene 6580); test: LTEA_HepaRG_SLC22A1: Life Technologies and Expression Analysis (LTEA) Assay for solute carrier (SLC22A1) using HepaRG (AID 2283524)
Summary of the method: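 Human HepaRG cells were plated 48 h, switched to serum-free induction medium, then exposed in duplicate for 48 h to 8-point half-log series from 100 uM in 0.5% DMSO. SLC22A1 mRNA measured by qRT-PCR, normalized to ACTB/GAPDH/POLR2A, fitted bidirectionally versus DMSO.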

[18] = read-out: Pyruvate Dehydrogenase Kinase 4 (PDK4), PDK4 (gene 5166); test: LTEA_HepaRG_PDK4: Life Technologies and Expression Analysis (LTEA) Assay for Pyruvate Dehydrogenase Kinase 4 (PDK4) using HepaRG (AID 2283525)
Summary of the method: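 Differentiated human HepaRG cells, pre-cultured 48 h, were exposed in duplicate for 48 h in serum-free induction medium to eight half-log concentrations up to 100 uM in 0.5% DMSO. PDK4 mRNA was quantified by qRT-PCR, normalized to ACTB, GAPDH and POLR2A, bidirectional fitting versus DMSO.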

[19] = read-out: Nuclear factor NF-kappa-B p105 subunit (Homo sapiens) (UniProt P19838); test: LTEA_HepaRG_NFKB1: Life Technologies and Expression Analysis (LTEA) Assay for Nuclear Factor Kappa B Subunit 1 (NFKB1) using HepaRG (AID 2283521);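 note: TaqMan qRT-PCR transcript normalised to ACTB GAPDH and POLR2A housekeeping genes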
Summary of the method: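 HepaRG, 48 h exposure; 8-pt half-log series from 100 uM in 0.5% DMSO; duplicates. Readout: NFKB1 mRNA by qRT-PCR (Fluidigm arrays), housekeeping-normalized. Gain/loss fit vs DMSO baseline.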

Measured: outcome

Chain of Nuclear factor NF-kappa-B p105 subunit (Homo sapiens) (P19838 whole entry, looked up): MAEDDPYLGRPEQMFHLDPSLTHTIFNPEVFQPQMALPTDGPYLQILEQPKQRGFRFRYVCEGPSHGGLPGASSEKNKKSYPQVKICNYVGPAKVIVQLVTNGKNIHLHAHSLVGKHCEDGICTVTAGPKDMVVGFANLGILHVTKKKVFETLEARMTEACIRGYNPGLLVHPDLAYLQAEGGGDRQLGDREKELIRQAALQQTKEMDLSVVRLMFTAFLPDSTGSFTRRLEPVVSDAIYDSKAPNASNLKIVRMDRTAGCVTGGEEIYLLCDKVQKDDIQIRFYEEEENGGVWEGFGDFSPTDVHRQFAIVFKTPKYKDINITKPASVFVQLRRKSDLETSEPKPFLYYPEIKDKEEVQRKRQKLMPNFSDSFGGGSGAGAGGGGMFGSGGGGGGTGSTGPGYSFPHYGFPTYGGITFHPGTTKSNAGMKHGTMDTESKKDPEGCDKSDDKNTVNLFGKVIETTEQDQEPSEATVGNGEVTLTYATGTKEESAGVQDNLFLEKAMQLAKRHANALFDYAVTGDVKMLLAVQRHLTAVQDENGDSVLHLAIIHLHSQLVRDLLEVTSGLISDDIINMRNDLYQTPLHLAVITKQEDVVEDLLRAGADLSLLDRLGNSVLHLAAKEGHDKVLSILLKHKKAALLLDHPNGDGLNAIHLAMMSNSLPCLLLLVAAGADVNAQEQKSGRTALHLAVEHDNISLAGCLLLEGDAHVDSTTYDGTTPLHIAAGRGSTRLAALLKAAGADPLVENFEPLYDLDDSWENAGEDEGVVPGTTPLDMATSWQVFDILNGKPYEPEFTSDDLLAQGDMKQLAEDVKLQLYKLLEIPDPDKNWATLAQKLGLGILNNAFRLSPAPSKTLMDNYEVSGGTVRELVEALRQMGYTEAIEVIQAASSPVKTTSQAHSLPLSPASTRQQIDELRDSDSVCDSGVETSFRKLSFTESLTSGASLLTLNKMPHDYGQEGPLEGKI

Cc1c(C(=O)O)c(O)cc2c1C(=O)c1c(O)c([C@@H]3O[C@H](CO)[C@@H](O)[C@H](O)[C@H]3O)c(O)c(O)c1C2=O
inactive: [1] | [2] | [3] | [4] | [5] | [6] | [7] | [8] | [9] | [10] | [11] | [12] | MYC, MYC (gene 4609) | [13] | [14] | [15] | [16] | [17] | [18]

CCCCCCCCCCCCCCCC
inactive: [1] | [2] | [3] | [4] | [5] | [6] | [7] | [8] | [9] | [10] | [11] | [12] | MYC, MYC (gene 4609) | [13] | [14] | [15] | [16] | [17] | [18]

C[Si]1(C)O[Si](C)(C)O[Si](C)(C)O[Si](C)(C)O1
inactive: [1] | [2] | [3] | [4] | [5] | [6] | [7] | [8] | [9] | [10] | [11] | [12] | MYC, MYC (gene 4609) | [13] | [14] | [19] | [15] | [16] | [17] | [18]

Cc1ccc(C)c(O)c1C
inactive: [1] | [2] | [3] | [4] | [5] | [6] | [7] | [8] | [9] | [10] | [11] | [12] | MYC, MYC (gene 4609) | [14] | [19] | [15] | [16] | [17] | [18]
